Test results reported in PubChem BioAssay (NCATS).
Inconclusive results are not listed. Active and inactive are the calls of the source. Calls follow the shape of the full dose curve.
Potency is read from the fitted curve at half-maximal effect.

These compounds were tested against Cytochrome P450 1A2 (Homo sapiens) (UniProt P05177) (assay: p450-cyp1a2 (AID 410;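 as to activity change, negative = inhibition: -100% = full effect of reference inhibitor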)). Settings: recombinant CYP1A2, luciferin-ME demethylation, luminescence; series mostly up to 11.4 µM; activity change, negative = inhibition: at the top concentration.
Cytochrome P450 1A2 (Homo sapiens), sequence (P05177 whole entry, looked up): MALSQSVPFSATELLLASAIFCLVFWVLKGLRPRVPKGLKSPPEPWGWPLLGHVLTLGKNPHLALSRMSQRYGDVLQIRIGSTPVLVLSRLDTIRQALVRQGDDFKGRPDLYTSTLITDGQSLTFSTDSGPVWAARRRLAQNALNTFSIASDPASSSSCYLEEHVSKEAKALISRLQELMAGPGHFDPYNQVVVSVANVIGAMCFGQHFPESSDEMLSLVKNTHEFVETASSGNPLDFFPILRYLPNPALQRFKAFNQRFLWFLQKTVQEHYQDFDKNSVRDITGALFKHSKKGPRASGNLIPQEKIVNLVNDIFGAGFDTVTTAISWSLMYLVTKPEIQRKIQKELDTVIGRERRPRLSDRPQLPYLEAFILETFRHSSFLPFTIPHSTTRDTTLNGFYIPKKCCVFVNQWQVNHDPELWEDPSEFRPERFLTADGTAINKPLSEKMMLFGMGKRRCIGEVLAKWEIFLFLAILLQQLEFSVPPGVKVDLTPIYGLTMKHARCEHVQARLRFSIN
How it was run: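 Inhibition was calculated relative to 57 uM furafylline (full inhibition). The reaction used human CYP1A2 at 20nM with Luciferin-ME at its Km, 100uM, driven by an NADPH-regenerating system for 60 min at room temperature.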
For `Cc1ccc(Nc2nnc(-c3ccc4c(c3)OCO4)o2)c(C)c1`, the Potency was 2510 nM (active). With `CN[C@@H](c1ccncc1)[C@@H](NC)c1ccncc1` the “activity change, negative = inhibition” value was -13.3% (inactive). With `Cc1cnc(CNc2nc(-c3cccnc3)nc3ccccc23)cn1` the Potency was 2510 nM (active). With `C(=N/Nc1nnc2c(n1)[nH]c1ccccc12)/c1cccnc1` the Potency was 631 nM (active). For `CC(C)[C@@H]1OC(=O)C=CC=CC=CC=CC=CC[C@@H](O)[C@H](C)[C@@H](O)C[C@H](O)C[C@H](O)C[C@H](O)C[C@H](O)C[C@H](O)C[C@H](O)C=C[C@@H]1C`, the activity change, negative = inhibition was -2.1% [at 2.29 µM] (inactive). For `COc1ccc2c(c1)Cc1cc(N=[N+]([O-])c3ccc4c(c3)Cc3cc(OC)ccc3-4)ccc1-2`, the Potency was 1580 nM (active). `Nc1nc(SC/C=C\c2ccccc2)c2[nH]cnc2n1` was tested, and the Potency was 5010 nM (active). `O=C(CC(=O)c1ccncc1)c1ccccc1` was tested, and the Potency was 100 nM (active). In the case of `O=c1oc2cc(N=Cc3ccc4c(c3)OCO4)ccc2c2ccccc12`, the Potency is reported as 7.94 nM (active). `CSC1(SC2=NCCN2)SC2(NCCN2)S1` was tested, and the Potency was 398 nM (active). In the case of `O[C@@H](C1=C/C(=C\c2ccncc2)c2ccccc21)c1ccncc1`, the Potency is reported as 100 nM (active). In the case of `Nc1nc(SCCc2ccccc2)c2[nH]cnc2n1`, the Potency is reported as 3160 nM (active). In the case of `Nc1nc(SCc2ccccc2[N+](=O)[O-])c2[nH]cnc2n1`, the Potency is reported as 5010 nM (active). For `O=S(=O)(c1cnccc1N1CCN(CCO)CC1)N1CCCC1`, the activity change, negative = inhibition was -8.3% [at 2.29 µM] (inactive). `COc1ccc(Oc2ncc3nc(C)c(=O)n(-c4ccc(OC)cc4)c3n2)cc1` was tested, and the Potency was 15800 nM (active).
